Measurements as given in PubChem BioAssay (NCI).
The panel holds about 79,000 compounds, 15% with a hit somewhere; the sample as a whole holds those more often. Calls of active or inactive are those of the source. Cut-off read from the data, not from the text of the source: active = growth inhibition above about 70%; inactive = the rest.

Experiments:
[1] = NCI Yeast Anticancer Drug Screen. Data for the rad52 strain (AID 147);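 note: 0% = growth of vehicle-treated control cultures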; details: S. cerevisiae rad52 mutant growth inhibition, hits give high values
Method in brief: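 The repair-mutant yeast strain was incubated with compounds, then growth was read and inhibition derived relative to vehicle.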

[2] = NCI Yeast Anticancer Drug Screen. Data for the wt1 strain (AID 149);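 note: 0% = growth of vehicle-treated wt1 cultures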; details: S. cerevisiae wt1 strain (SPY 50644) growth inhibition, hits give high values
Method in brief: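 Using yeast strain wt1, compound-induced growth inhibition was determined against vehicle-treated cultures.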

[3] = NCI Yeast Anticancer Drug Screen. Data for the rad50EPP+ strain (AID 151);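 note: 0% = growth of vehicle-treated control cultures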; details: S. cerevisiae rad50 mutant strain, hits give high values
Method in brief: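 Vehicle-normalised growth inhibition; rad50EPP+ yeast strain, altered in DNA damage repair, compound-treated.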

[4] = NCI Yeast Anticancer Drug Screen. Data for the mgt1 strain (AID 153); details: S. cerevisiae mgt1 mutant growth inhibition, hits give high values
Method in brief: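 Vehicle-normalized growth inhibition is determined in mgt1 yeast, a strain selected for a defined alteration in DNA repair or cell cycle control.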

[5] = NCI Yeast Anticancer Drug Screen. Data for the rad50 strain (AID 155);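 note: 0% = growth of vehicle-only cultures of the same strain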; details: S. cerevisiae rad50 strain growth inhibition, hits give high values
Method in brief: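 Relative growth inhibition (compound vs vehicle) was measured in yeast with a defined repair-gene alteration.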

[6] = NCI Yeast Anticancer Drug Screen. Data for the mec2-1 strain (AID 157); details: S. cerevisiae mec2-1 strain, hits give high values
Method in brief: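 Mutant yeast (mec2-1) grown with compound; growth inhibition relative to vehicle control reported.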

[7] = NCI Yeast Anticancer Drug Screen. Data for the rad14 strain (AID 159);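 note: 0% = growth of vehicle-treated control cultures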; details: S. cerevisiae rad14 strain growth inhibition, hits give high values
Method in brief: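 Screen for anticancer potential: a yeast strain altered in DNA damage repair is grown with compound, and reduced growth is quantified against vehicle controls.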

[8] = NCI Yeast Anticancer Drug Screen. Data for the sgs1 mgt1 strain (AID 161);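 note: 0% = growth of cultures given vehicle only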; details: S. cerevisiae sgs1 mgt1 strain, hits give high values
Method in brief: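 Growth of a repair-deficient yeast mutant was monitored after compound treatment and expressed as inhibition relative to vehicle-treated cultures.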

[9] = NCI Yeast Anticancer Drug Screen. Data for the CLN2oe strain (AID 163);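 note: 0% = growth of vehicle-only control cultures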; details: S. cerevisiae CLN2oe strain, hits give high values
Method in brief: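 Compounds are applied to yeast harbouring a defined cell-cycle control change; reduced growth compared with vehicle-treated controls gives the value.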

[10] = NCI Yeast Anticancer Drug Screen. Data for the cln2 rad14 strain (AID 165);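 note: 0% = growth equal to vehicle treated cultures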; details: S. cerevisiae cln2 rad14 strain, hits give high values
Method in brief: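 Readout is yeast growth inhibition versus vehicle-treated controls, using a strain with cln2 and rad14 alterations exposed to compound.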

[11] = NCI Yeast Anticancer Drug Screen. Data for the bub3 strain (AID 167); details: S. cerevisiae bub3 mutant strain, hits give high values
Method in brief: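 Screening used yeast with an engineered genetic alteration affecting cell cycle control. Compound-exposed cultures were compared with vehicle cultures, and reduced growth was taken as inhibition.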

[12] = NCI Yeast Anticancer Drug Screen. Data for the wt2 strain (AID 169);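 note: 0% = growth of vehicle-treated yeast cultures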; details: S. cerevisiae wt2 strain growth inhibition, hits give high values
Method in brief: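 Against vehicle-treated controls, the growth of yeast exposed to each compound was compared, and the inhibition was recorded.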

[13] = NCI Yeast Anticancer Drug Screen. Data for the mlh1 strain (AID 171);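 note: 0% = growth of vehicle-treated control cultures of the same strain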; details: S. cerevisiae mlh1 strain growth inhibition, hits give high values
Method in brief: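 Measured: yeast growth. Reference: vehicle-treated controls. Organism: strain with a defined alteration affecting DNA damage repair or cell cycle control, treated with compound.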

[14] = NCI Yeast Anticancer Drug Screen. Data for the sgs1 strain (AID 173);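 note: 0% = growth of vehicle-only control cultures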; details: S. cerevisiae sgs1 mutant, hits give high values
Method in brief: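 Each compound was added to cultures of the altered yeast strain. Growth was recorded, and inhibition was derived by comparison with vehicle controls.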

[15] = NCI Yeast Anticancer Drug Screen. Data for the mlh1 rad18 strain (AID 175); details: S. cerevisiae mlh1 rad18 strain growth inhibition, hits give high values
Method in brief: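 Genetically defined yeast (DNA repair-deficient) exposed to compounds; growth inhibition determined relative to vehicle.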

[16] = NCI Yeast Anticancer Drug Screen. Data for the rad18 strain (AID 177); details: S. cerevisiae rad18 mutant growth inhibition, hits give high values
Method in brief: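 Vehicle-treated cultures served as the baseline for scoring compound-induced growth inhibition in DNA-repair-mutant yeast.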

[17] = at 5.0 µM (retest, dose inferred, filed as 0.5)
[18] = at 50.0 µM (retest, dose inferred, filed as 5.0)

Measured: growth inhibition

CC[C@@]1(O)C(=O)OCc2c1cc1n(c2=O)Cc2cc3c(N)cccc3nc2-1
inactive: [1]; at 1.2 µM 54% | [2]; at 1.2 µM 22% | [2]; at 3.7 µM 13% | [2]; at 11.0 µM 7% | [2]; at 33.0 µM 8% | [2]; at 100.0 µM -1% | [3]; at 1.2 µM 13% | [3]; at 3.7 µM 30% | [3]; at 11.0 µM 53% | [3]; at 33.0 µM 54% | [3]; at 100.0 µM 52% | [4]; at 1.2 µM 4% | [4]; at 3.7 µM -3% | [4]; at 11.0 µM 9% | [4]; at 33.0 µM 2% | [4]; at 100.0 µM 5% | [6]; at 1.2 µM -7% | [6]; at 3.7 µM -1% | [6]; [17] 2% | [6]; at 11.0 µM 18% | [6]; at 33.0 µM 23% | [6]; [18] 5% | [6]; at 50.0 µM 36.7% | [6]; at 100.0 µM 30% | [7]; at 1.2 µM -20% | [7]; at 3.7 µM -29% | [7]; at 11.0 µM -25% | [7]; at 33.0 µM -24% | [7]; at 100.0 µM -33% | [8]; [17] 1% | [8]; [18] 14% | [8]; at 50.0 µM 19.9% | [9]; at 1.2 µM 25% | [9]; at 3.7 µM 23% | [9]; at 11.0 µM 25% | [9]; at 33.0 µM 22% | [9]; at 100.0 µM 13% | [10]; [17] 35% | [10]; [18] -11% | [10]; at 50.0 µM -8.35% | [11]; at 1.2 µM -28% | [11]; at 3.7 µM -32% | [11]; [17] -1% | [11]; at 11.0 µM -26% | [11]; at 33.0 µM -7% | [11]; [18] 1% | [11]; at 50.0 µM -0.65% | [11]; at 100.0 µM -30% | [12]; at 1.2 µM -16% | [12]; at 3.7 µM -9% | [12]; at 11.0 µM -8% | [12]; at 33.0 µM -3% | [12]; at 100.0 µM -16% | [13]; at 1.2 µM 1% | [13]; at 3.7 µM 6% | [13]; at 11.0 µM 11% | [13]; at 33.0 µM 16% | [13]; at 100.0 µM 2% | [14]; at 1.2 µM 0% | [14]; at 3.7 µM -2% | [14]; at 11.0 µM 5% | [14]; at 33.0 µM 5% | [14]; at 100.0 µM 8% | [15]; [17] -6% | [15]; [18] 1% | [15]; at 50.0 µM 5.1% | [16]; at 1.2 µM -10% | [16]; at 3.7 µM -11% | [16]; at 11.0 µM -13% | [16]; at 33.0 µM -15% | [16]; at 100.0 µM -23%
active: [1]; at 3.7 µM 79% | [1]; at 11.0 µM 85% | [1]; at 33.0 µM 82% | [1]; at 100.0 µM 75% | [5]; at 1.2 µM 70% | [5]; at 3.7 µM 87% | [5]; [17] 81% | [5]; at 11.0 µM 88% | [5]; at 33.0 µM 86% | [5]; [18] 84% | [5]; at 50.0 µM 88% | [5]; at 100.0 µM 83%

CCOC(=O)C1=C(C(=O)c2ccccc2)C(c2ccccc2[N+](=O)[O-])C(C(=O)c2ccccc2)=C(C(=O)OCC)N1
active: [5]; at 50.0 µM 71.6% | [11]; [18] 86%
inactive: [1]; at 1.2 µM -2% | [1]; at 3.7 µM 0% | [1]; at 11.0 µM -1% | [1]; at 33.0 µM 1% | [1]; at 100.0 µM 11% | [2]; at 1.2 µM -2% | [2]; at 3.7 µM -1% | [2]; at 11.0 µM -1% | [2]; at 33.0 µM -1% | [2]; at 100.0 µM -4% | [3]; at 1.2 µM 1% | [3]; at 3.7 µM 7% | [3]; at 11.0 µM 13% | [3]; at 33.0 µM 18% | [3]; at 100.0 µM 27% | [4]; at 1.2 µM 0% | [4]; at 3.7 µM 1% | [4]; at 11.0 µM 0% | [4]; at 33.0 µM 1% | [4]; at 100.0 µM 35% | [5]; at 1.2 µM 0% | [5]; at 3.7 µM -1% | [5]; [17] 2% | [5]; at 11.0 µM -2% | [5]; at 33.0 µM 1% | [5]; [18] 60% | [5]; at 100.0 µM 17% | [6]; at 1.2 µM -3% | [6]; at 3.7 µM -3% | [6]; [17] -4% | [6]; at 11.0 µM -3% | [6]; at 33.0 µM -1% | [6]; [18] 20% | [6]; at 50.0 µM 18.6% | [6]; at 100.0 µM 10% | [7]; at 1.2 µM 0% | [7]; at 3.7 µM 2% | [7]; at 11.0 µM 8% | [7]; at 33.0 µM 9% | [7]; at 100.0 µM 29% | [8]; [17] 9% | [8]; [18] 16% | [8]; at 50.0 µM 41.8% | [9]; at 1.2 µM 0% | [9]; at 3.7 µM 0% | [9]; at 11.0 µM 2% | [9]; at 33.0 µM 3% | [9]; at 100.0 µM 0% | [10]; [17] 7% | [10]; [18] 39% | [10]; at 50.0 µM 16.9% | [11]; at 1.2 µM 6% | [11]; at 3.7 µM 8% | [11]; [17] 3% | [11]; at 11.0 µM 11% | [11]; at 33.0 µM 10% | [11]; at 50.0 µM 19% | [11]; at 100.0 µM 42% | [12]; at 1.2 µM -2% | [12]; at 3.7 µM -1% | [12]; at 11.0 µM -1% | [12]; at 33.0 µM 0% | [12]; at 100.0 µM 10% | [13]; at 1.2 µM -1% | [13]; at 3.7 µM -2% | [13]; at 11.0 µM -2% | [13]; at 33.0 µM 1% | [13]; at 100.0 µM 20% | [15]; [17] -21% | [15]; [18] 61% | [15]; at 50.0 µM 65.6%
